Cav32 inh – human Cav3.2 channel inhibition, primary screen; O95180; Cav3.2-expressing cells, Fluo-4 calcium fluorescence FDSS; stronger effect = lower value; B-score at 10 µM; 100,000 tested, 4% active;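 active means single-dose well whose peak fluorescence ratio is a statistical outlier from its plate by either plate-standardised score or position-corrected B-score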
hDAT+cocaine – modulates human dopamine transporter uptake under cocaine; Q01959; LLC-PK1 hDAT cells, [14C]-dopamine uptake with cocaine IC80; actives deviate in either direction; B-score at 10 µM; 110,000 tested, 1.3% active; AID 449768;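 active means Z score or B-score, a plate-position-corrected score, falls beyond the plate's 99.7% confidence bounds, in either direction; inactive means both scores lie inside the 99.7% bounds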;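 further: scored against the spread of the other compound wells on the same plate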
D1 mod – D1 dopamine receptor (human) allosteric modulation. P21728. HEK293 D1, CRE-luciferase, dopamine EC30 potentiation; actives deviate in either direction. B-score at 10 µM. 58,000 tested, 5.9% active;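 active means luminescence count or its row- and column-corrected plate score outside the 99.7% band of the plate's sample wells, on either side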
Target sequence (P21728 whole entry, looked up): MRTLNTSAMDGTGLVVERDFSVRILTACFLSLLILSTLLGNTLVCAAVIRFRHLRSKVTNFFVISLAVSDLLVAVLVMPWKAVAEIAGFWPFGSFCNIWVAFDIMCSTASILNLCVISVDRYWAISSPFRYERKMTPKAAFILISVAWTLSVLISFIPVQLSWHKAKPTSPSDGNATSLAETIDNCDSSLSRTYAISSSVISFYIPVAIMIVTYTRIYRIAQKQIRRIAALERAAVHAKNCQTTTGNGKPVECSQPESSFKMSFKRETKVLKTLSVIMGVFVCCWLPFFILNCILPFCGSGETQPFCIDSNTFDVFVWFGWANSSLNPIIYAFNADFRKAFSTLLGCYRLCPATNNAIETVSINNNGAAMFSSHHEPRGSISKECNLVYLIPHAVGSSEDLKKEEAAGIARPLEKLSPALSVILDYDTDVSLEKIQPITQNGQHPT
PostGolgi yeast – growth inhibition of a yeast mutant, post-Golgi transport screen; post-Golgi transport phenotypic cell assay; inhibition, % at 10 µM; 98,000 tested, 0.9% active; AID 739;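 further: yeast cells grown in 1536-well plates; yeast grown about 18 h at 30C before absorbance read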
PLAP act – activates human placental alkaline phosphatase; P05187; purified PLAP enzyme, luminescent substrate read-out; stronger effect = higher value; activation fold at 20 µM; 96,000 tested, 1.2% active; in the data active means activation fold above about 2
PostGolgi ctrl – growth of the yeast control strain, post-Golgi counter-screen | efflux-deficient yeast background strain, growth absorbance A615, 16 h | inhibition, % at 10 µM | 98,000 tested, 5% active | AID 738
Active calls of the source: *; . = no result shown. Compounds with a hit are over-represented: about 12% of the library has one in this group of screens. Unless noted, no stated cut-off is given here; in the data, active means inhibition above about 30%; inactive means the rest.

SMILES | Cav32 inh | hDAT+cocaine | D1 mod | PostGolgi yeast | PLAP act | PostGolgi ctrl
CCn1c(Cn2nnc(-c3ccccc3)n2)nnc1SCC(=O)N1CCOCC1 | 0.28 | 0.1 | 0.018 | 25 | 1.2 | 3
Cc1ccc(CN2CCSc3ccc(C(=O)N4CCN(c5ncccn5)CC4)cc32)cc1 | -2.5 | -1 | 0.43 | 2 | 1.1 | 64*
Cc1ccc(NC(=O)c2nn(C34CC5CC(CC(C5)C3)C4)cc2[N+](=O)[O-])cc1 | -2.7 | 0.59 | . | 79* | 0.9 | 61*
CCN(CC)S(=O)(=O)c1cccc2c(N(C)C)cccc12 | -2.8 | 0.68 | -0.09 | 1 | 1 | 17
CCOc1ccc(C(=O)Nc2c3c(nn2C(C)(C)C)CSC3)cc1OCC | -3.3* | -0.1 | -0.68 | 1 | 1.3 | 9
CC(C)(C)C1CCC2(CC1)C(C#N)=C(SCC(=O)NC1CCCCC1)NC(=O)C2C#N (stereo not drawn) | -4.2* | -0.011 | -1.2 | 2 | 1.3 | 24
Cc1ccc(-c2noc(CCC(=O)N(C)c3ccccc3C)n2)cc1 | -5.6* | 1.2 | -0.061 | 0 | 1.5 | 20
CC1CCN=C(N)S1 (stereo not drawn) | 0.31 | 0.1 | . | . | . | .
O=S(=O)(Nc1ccc2c(c1)oc1ccccc12)N1CCCC1 | -5.9* | -0.43 | -0.52 | -13 | 1 | 47*
COc1cc(CNC2CCCC2)cc(OC)c1 | -0.068 | -0.066 | . | 1 | 0.9 | 14
CCCCn1c(SCc2cc(=O)n3ccsc3n2)nc2cc(C(=O)OC)ccc2c1=O | . | . | -0.75 | . | 1.1 | .
O=C(CSc1nc2cc(Cl)ccc2o1)c1cccs1 | -0.89 | -0.043 | 2.2 | 2 | 0.8 | 3
COc1ccc(Cl)cc1NC(=O)CN(C1CCCCC1)S(C)(=O)=O | -4.3* | -0.091 | 0.53 | -8 | 0.8 | 9
C=CCNc1nc(N2CCCCC2)c(C#N)c2c1CN(Cc1ccccc1)CC2 | -0.046 | 0.15 | . | 3 | 1 | 18
O=C(CCC(=O)OCC(=O)c1ccc(Br)cc1)Nc1ccc(Br)c2cccnc12 | -1.8 | -0.0096 | . | 5 | 1 | 38*
C/C(=N\NC(=O)c1cccc(Br)c1)c1ccc(Br)cc1 | 0.1 | -0.012 | . | -9 | 1 | 2
COc1ccc(-c2cc(-c3c(O)c(OC)c4occc4c3OC)[nH]n2)cc1OC | -0.58 | -0.9 | -0.18 | 2 | 1.6 | 15
N#Cc1ccccc1NC(=O)c1ccc(-c2ccccc2Cl)o1 | -0.19 | -0.44 | -0.44 | -7 | 1.9 | -3
Cc1cc(C)n(-c2ccc(C(=O)Nc3nnc(C)s3)cc2)n1 | 0.36 | 0.39 | . | 5 | 1 | 12
N#Cc1nc(COc2ccccc2)oc1N1CCCCCC1 | -4* | 0.0064 | . | -2 | 0.7 | 13
COc1ccc(Cn2cnc3c([N+](=O)[O-])c(C)c(C)cc32)cc1 | -6.2* | -0.18 | . | -1 | 0.9 | 12
O=C1CC(c2cc(Br)ccc2F)c2cc3c(cc2N1)CCC3 (stereo not drawn) | 0.039 | 0.37 | . | 2 | 1 | 35*
O=C1CC(N2CCN(c3ccc(C(=O)c4ccc(F)cc4)cc3)CC2)C(=O)N1 (stereo not drawn) | 0.16 | 0.84 | -0.33 | 10 | 1.1 | 3
CC(C)C(=O)c1cn(CC(=O)NCc2ccco2)c2ccccc12 | 1.3 | 1.7 | . | . | . | .
CC(C)(C)C(=O)Nc1cccc(-c2nnc(-c3cccc(NC(=O)C(C)(C)C)c3)o2)c1 | -0.82 | 0.56 | . | . | . | .
SMILES | Cav32 inh | hDAT+cocaine | D1 mod | PostGolgi yeast | PLAP act | PostGolgi ctrl
COCCN1C(=O)C(O)=C(C(=O)c2ccco2)C1c1cccc(Oc2ccccc2)c1 (stereo not drawn) | -3.8* | 0.016 | 0.018 | -4 | 1.3 | -3
COC(=O)[C@@H]1[C@H](CCc2ccccc2)NC(=O)N(Cc2ccccc2)[C@@H]1C | -1.1 | 0.096 | . | . | . | .
Cc1ccc(S(=O)(=O)NC2CCCc3ccccc32)cc1C (stereo not drawn) | -4.2* | 0.47 | . | 4 | 0.9 | 9
Cc1nc2ncnn2c(N2CCN(C(c3ccccc3)c3ccccc3)CC2)c1C | -4.3 | 3.2* | 1.2 | 16 | 1.6 | 28
COc1ccc(C(C)(C)C)cc1NC(=O)Nc1ccc2c(c1)OCO2 | . | . | -1.1 | 5 | . | 71*
O=C(N/N=C/C1C(c2ccccc2)C1(Cl)Cl)c1cccc(Br)c1 (stereo not drawn) | -6.7* | -1.1 | . | 2 | 1.2 | 10
COc1ccccc1-n1c(SCC(=O)Nc2ccccc2C)nc(O)cc1=O | 0.66 | -1.7 | -0.21 | 8 | 1.4 | 37*
Cc1c(C(=O)O)c(-c2ccccc2)nn1-c1ccccc1 | -4.3* | -0.11 | 0.17 | -4 | 1.3 | 4
